Screening data from PubChem BioAssay.
The list is not random: actives were taken first. Their share in the collection is about 7.3%.
VP16 counter = VP16 counterscreen qHTS for inhibitors of ROR gamma transcriptional activity; Drosophila S2 Gal4-VP16 UAS-luciferase, luminescence, 20 h; Potency, µM (series often up to 53.6 µM), inactives show top-dose activity, negative = inhibition, actives largely listed as inhibitors; AID 2546, 2010; 310,000 tested, 3.5% active;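 also: Gal4-VP16 expression switched on by copper sulfate through the metallothionein promoter; nearly all actives have a fitted effect of over 50% in size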
RORgamma inh = qHTS for inhibitors of ROR gamma transcriptional activity; Nuclear receptor ROR-gamma (Mus musculus), P51450; Drosophila S2 Gal4-RORgamma UAS-luciferase reporter, 20 h; Potency, µM (series often up to 53.6 µM), inactives show at the top dose activity change, negative = inhibition, hits mostly inhibitors; 310,000 tested, 5.4% active; AID 2551, 2010; also: nearly all actives have a fitted effect of over 60% in size
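Compounds are pin-transferred onto Drosophila Schneider cells expressing a copper-inducible Gal4–ROR gamma transactivation domain fusion. After 1 hr, copper sulfate is added to 700 uM final; luciferase is read 20 hr later.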
Tau fluor cs = Counterscreen qHTS for Inhibitors of Tau Fibril Formation, Fluorescence Polarization; tau K18 P301L Alexa594 fluorescence, heparin fibrillization; Potency, µM (series often up to 57.7 µM), for inactives: at the top dose activity change, negative = decrease; 280,000 tested, 0.93% active; also: nearly all actives have a fitted effect of over 55% in size
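Human K18 P301L tau (15 uM unlabeled plus 0.24 uM Alexa 594-labeled, final) in 100 mM sodium acetate pH 7 was mixed with compound and 20 uM heparin and incubated 6 hr at 37 C.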
Tau ThT inhib = qHTS for Inhibitors of Tau Fibril Formation, Thioflavin T Binding; 270,000 tested, 2.1% active; Microtubule-associated protein tau (Homo sapiens), P10636; AID 1460, 2008; recombinant tau K18 P301L, heparin-induced fibrillization, ThT fluorescence; Potency, µM (series often up to 57.4 µM), for inactives: top-dose activity, negative = inhibition, usual class: inhibitors; also: nearly all actives have a fitted effect of over 55% in size
Target sequence (P10636 561-689 P618L limits assumed): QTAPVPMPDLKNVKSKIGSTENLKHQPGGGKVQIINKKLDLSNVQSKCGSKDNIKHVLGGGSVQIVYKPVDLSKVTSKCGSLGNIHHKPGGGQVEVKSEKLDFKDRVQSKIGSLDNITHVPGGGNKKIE
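Fibril formation assay: tau K18 P301L at 15 uM with trace Alexa 594 label, heparin inducer 20 uM, pH 7 sodium acetate buffer, 37 C for 6 hr; endpoint ThT signal.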
Tau fibril FP = qHTS for Inhibitors of Tau Fibril Formation, Fluorescence Polarization; Microtubule-associated protein tau (Homo sapiens), P10636; K18 P301L tau heparin fibrillization, Alexa594 FP, 6 h; Potency, µM (highest dose often 57.7 µM), without a hit: top-dose activity, negative = inhibition, actives largely listed as inhibitors; 280,000 tested, 0.39% active; also: nearly all actives have a fitted effect of over 55% in size
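Human tau K18 […] P301L fragment, 15 uM unlabeled plus 0.24 uM Alexa 594-labeled tau (final), with compound and 20 uM heparin in 100 mM sodium acetate pH 7; 6 hr at 37 C, then Alexa 594 FP read.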
An asterisk follows results filed as active; ? = inconclusive; . = not tested or not shown; [ ] = remark or other dose. Calls follow the shape of the dose curve; as a rule, active = well fitted curve in the direction sought with a large enough effect; inconclusive = small, poorly fitted or top-dose-only effect, or another doubt; inactive = no such curve, though single readings can be large; an effect the other way counts as inactive or inconclusive. % is scaled to controls: 0 for no effect and ±100 for the full control effect; potency is read from the fitted curve at half-maximal effect.

SMILES | VP16 counter | RORgamma inh | Tau fluor cs | Tau ThT inhib | Tau fibril FP
CSc1nc(N(CCO)CCO)c2sc3nc(-c4ccco4)c4c(c3c2n1)CCC4 | . | 0%[0.365 µM] | ? | 25µM* | ?
CC(NC(=O)Cn1ncc(Cl)c(Cl)c1=O)C12CC3CC(CC(C3)C1)C2 (configuration not stated) | ? | 13µM* | 2% | -24% | -1%
S=C(NCc1ccco1)Nc1cccc(Cl)c1Cl | -18% | -104% | -4% | 6% | 5%
O=Nc1c(-c2ccccc2)[nH]n(-c2ccccc2)c1=O | 16µM* | ? | . | . | .
Clc1ccc(/C=N/Nc2ncnc3ccccc23)cc1Cl | 3.5µM* | 1.4µM* | ? | ? | ?
CC1=C/C(=N\NC(=S)Nc2cccnc2)CC(C)(C)C1 | 3.2µM* | 1.8µM* | -1% | 1% | 9%
CCn1cc(-c2cc(C(=O)O)c3ccccc3n2)c(C)n1 | -26% | ? | 10% | 6% | 3%
CCOCCCN1CN(Cc2ccccc2)CNC1=S | 3.5µM* | 2.5µM* | -7% | -5% | -5%
Cc1ccc(C(=O)N/N=C\C=C\c2ccccc2[N+](=O)[O-])cn1 | ? | 21% | -3% | -3% | -3%
O=C1OCCC1Sc1nc2cc(Cl)ccc2n1Cc1ccccc1 (configuration not stated) | ? | 13µM* | -27% | -17% | -3%
C=C1CCN(C(CC(C)C)C(=O)NN2CCOCC2)S(=O)(=O)c2ccccc21 (configuration not stated) | 5% | -5% | . | . | .
COc1ccc(CNC(=O)c2ccc3c(c2)N(Cc2cccc(Cl)c2)C(=O)c2ccccc2S3)c(OC)c1 | . | . | -14% | -2% | 0%
CCCN(C(=O)CCNC(=O)Cn1cnc2ccccc2c1=O)c1cccc(Cl)c1 | -3% | 9% | . | . | .
CC(=O)c1ccc(-c2ccc(-c3cc(=O)oc4c(C(C)C)ccc(C)c34)cc2)cc1 | 11µM* | ? | -15%[81.3 µM] | -17%[81.4 µM] | -11%[81.3 µM]
COc1cc2[nH]c(=S)n(C3CCN(Cc4ccccc4)CC3)c(=O)c2cc1OC | ? | ? | -4% | -12% | 5%
CC(C)OCCCn1c(-c2ccc(Br)cc2)c[nH]c1=S | 2.8µM* | 1µM* | -14% | -2% | 1%
CN(C)c1ccc(N=Nc2ccccc2C(=O)OCC(=O)NC2CCCC2)cc1 | -4% | ? | ? | 6.3µM* | -3%
COc1cccc2cc(C(C)N(CCCN3CCOCC3)C(=S)Nc3cccc(C)c3C)oc12 (configuration not stated) | -8%[10 µM] | 11µM* | -16% | -15% | 12%
COc1ccccc1CNC(=O)CCCn1c(=O)c2cccn2c2ccccc21 | . | . | -29% | -19% | -13%
O=Cc1ccc(-n2nncc2-c2ccc([N+](=O)[O-])cc2)cc1 | -6% | 3% | 2% | -6% | 15%
Cc1ccccc1OCC(=O)N1CCC(c2nc3ccccc3s2)CC1 | . | . | -4% | -11% | 7%
CC(NC(=O)Nc1nnc(C(F)(F)F)s1)(C(F)(F)F)C(F)(F)F | 5.6µM* | 5µM* | -11% | -2% | -9%
O=C(CCCn1c(=S)[nH]c2cc3c(cc2c1=O)OCO3)N1CCN(c2ncccn2)CC1 | -21% | 16µM* | 1% | ? | 7%
COc1ccc(Cn2c(SCc3ccc(C(=O)NC(C)c4ccccc4)cc3)nc3cccnc32)cc1 (configuration not stated) | . | . | -2% | 2% | -10%
CCCC12CN3CC(C)(CN(C1)C3c1ccc(CC)cc1)C2=O (configuration not stated) | . | . | -3% | 1% | 2%
Cc1cc(C)c2sc(NNC(=O)c3ccc(S(=O)(=O)N4CCc5ccccc5C4)cc3)nc2c1 | 5µM* | 4.5µM* | ? | -15% | 14%
CC(CCc1ccccc1)NC(=S)NC1CCCCC1 (configuration not stated) | 16µM* | 2.5µM* | -17% | -1% | -1%
CC1=NN(c2nc(-c3ccc(C)cc3)cs2)C(=O)C1N=Nc1cccc(O)c1 (configuration not stated) | 5% | -28% | ? | 1.8µM* | -16%
CCOc1ccc(CCNC(=O)c2cnc3sc(N4CCCCCC4)nn3c2=O)cc1 | . | . | -16% | -14% | 1%
